Source: article PMC8384837, “Expanding the binding specificity for RNA recognition by a PUF domain”
Changes are numbered by the printed parent chain.

Tests used:
Assay in all cases: yeast three-hybrid, YBZ-1, SC-Leu-His + 0.5 mM 3-AT, 4 days
Details in all cases: tags: N-Gal4 AD-HA kept; label: inside an RPR1-promoter hybrid RNA with tandem MS2 sites; ssRNA
PUM1 PUF domain R4-PHM = PUM1 PUF domain R4-PHM (Homo sapiens, UniProt Q14671 828-1176, N971P;Q975M)
Outline: (§1)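 Pumilio-1 PUF domain libraries, randomized at the three base-contacting residues of each repeat, were co-expressed with matching RNA elements from a centromeric plasmid in strain YBZ-1, which carries a LexA–MS2 coat fusion and a HIS3 reporter. Transformants grew for four days on SC-Leu (input) or on SC-Leu-His + 0.5 mM 3-AT (selection), and the repeat regions were PCR-amplified and Illumina-sequenced. The interaction score is the log change in variant frequency from input to selection. That logarithm is base 2, with a pseudocount of 1 where a variant was absent.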

PUM1 PUF domain R6-RYA = biological target: T1, PUM1 PUF domain R6-RYA (Homo sapiens, UniProt Q14671 828-1176, N1043R;Q1047A)
T1 sequence: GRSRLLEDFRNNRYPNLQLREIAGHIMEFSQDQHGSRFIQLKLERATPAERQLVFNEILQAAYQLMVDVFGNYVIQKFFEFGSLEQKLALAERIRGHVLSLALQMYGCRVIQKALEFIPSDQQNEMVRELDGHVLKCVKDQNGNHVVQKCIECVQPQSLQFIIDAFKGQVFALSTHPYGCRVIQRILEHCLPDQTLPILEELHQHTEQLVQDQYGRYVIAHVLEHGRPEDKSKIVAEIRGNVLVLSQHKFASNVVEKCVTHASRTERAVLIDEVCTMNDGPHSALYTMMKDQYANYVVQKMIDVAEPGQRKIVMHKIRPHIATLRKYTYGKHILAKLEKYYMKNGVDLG
Outline: as §1

PUM1 PUF domain R5-LFQ = PUM1 PUF domain R5-LFQ (Homo sapiens, UniProt Q14671 828-1176, C1007L;R1008F)
Outline: as §1

PUM1 PUF domain R7-KYK = PUM1 PUF domain R7-KYK (Homo sapiens, UniProt Q14671 828-1176, S1079K;N1080Y;E1083K)
Outline: as §1

PUM1 PUF domain R6-SYM = biological target: T2, PUM1 PUF domain R6-SYM (Homo sapiens, UniProt Q14671 828-1176, N1043S;Q1047M)
T2 sequence: T1 sequence with R216S, A220M
Outline: as §1

PUM1 PUF domain R4-SRC = PUM1 PUF domain R4-SRC (Homo sapiens, UniProt Q14671 828-1176, N971S;H972R;Q975C)
Outline: as §1

PUM1 PUF domain R8-RWR = PUM1 PUF domain R8-RWR (Homo sapiens, UniProt Q14671 828-1176, N1122R;Y1123W;Q1126R)
Outline: as §1

PUM1 PUF domain R5-GRP = PUM1 PUF domain R5-GRP (Homo sapiens, UniProt Q14671 828-1176, C1007G;Q1011P)
Outline: as §1

PUM1 PUF domain R3-CYF = PUM1 PUF domain R3-CYF (Homo sapiens, UniProt Q14671 828-1176, R936Y;Q939F)
Outline: as §1

PUM1 PUF domain R8-RHP = PUM1 PUF domain R8-RHP (Homo sapiens, UniProt Q14671 828-1176, N1122R;Y1123H;Q1126P)
Outline: as §1

PUM1 PUF domain R7-KRQ = PUM1 PUF domain R7-KRQ (Homo sapiens, UniProt Q14671 828-1176, S1079K;N1080R;E1083Q)
Outline: as §1

PUM1 PUF domain R7-HHP = PUM1 PUF domain R7-HHP (Homo sapiens, UniProt Q14671 828-1176, S1079H;N1080H;E1083P)
Outline: as §1

PUM1 PUF domain R4-CPC = PUM1 PUF domain R4-CPC (Homo sapiens, UniProt Q14671 828-1176, N971C;H972P;Q975C)
Outline: as §1

PUM1 PUF domain R3-FSG = PUM1 PUF domain R3-FSG (Homo sapiens, UniProt Q14671 828-1176, C935F;R936S;Q939G)
Outline: as §1

PUM1 PUF domain R4-CNC = PUM1 PUF domain R4-CNC (Homo sapiens, UniProt Q14671 828-1176, N971C;H972N;Q975C)
Outline: as §1

PUM1 PUF domain R5-SAT = PUM1 PUF domain R5-SAT (Homo sapiens, UniProt Q14671 828-1176, C1007S;R1008A;Q1011T)
Outline: as §1

PUM1 PUF domain R1-RYL = PUM1 PUF domain R1-RYL (Homo sapiens, UniProt Q14671 828-1176, S863R;R864Y;Q867L)
Outline: as §1

PUM1 PUF domain R1-SGR = PUM1 PUF domain R1-SGR (Homo sapiens, UniProt Q14671 828-1176, R864G;Q867R)
Outline: as §1

PUM1 PUF domain R5-SFS = PUM1 PUF domain R5-SFS (Homo sapiens, UniProt Q14671 828-1176, C1007S;R1008F;Q1011S)
Outline: as §1

PUM1 PUF domain R5-QVR = PUM1 PUF domain R5-QVR (Homo sapiens, UniProt Q14671 828-1176, C1007Q;R1008V;Q1011R)
Outline: as §1

PUM1 PUF domain R7-KYK, sequence (Q14671 828-1176 S1079K/N1080Y/E1083K): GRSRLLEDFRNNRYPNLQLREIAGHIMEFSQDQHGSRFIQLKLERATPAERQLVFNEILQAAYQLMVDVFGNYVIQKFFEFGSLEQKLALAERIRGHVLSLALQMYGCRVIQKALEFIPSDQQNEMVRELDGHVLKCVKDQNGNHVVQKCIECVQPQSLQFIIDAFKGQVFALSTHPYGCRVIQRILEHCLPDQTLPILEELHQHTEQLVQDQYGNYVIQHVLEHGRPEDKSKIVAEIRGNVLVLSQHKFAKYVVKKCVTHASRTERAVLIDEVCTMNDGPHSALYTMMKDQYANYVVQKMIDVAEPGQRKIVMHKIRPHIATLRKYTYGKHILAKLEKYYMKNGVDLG
PUM1 PUF domain R5-GRP, sequence (Q14671 828-1176 C1007G/Q1011P): as the sequence (Q14671 828-1176 S1079K/N1080Y/E1083K) above, with C180G, Q184P, K252S, Y253N, K256E counted along it
PUM1 PUF domain R7-HHP, sequence (Q14671 828-1176 S1079H/N1080H/E1083P): as the sequence (Q14671 828-1176 S1079K/N1080Y/E1083K) above, with K252H, Y253H, K256P counted along it
PUM1 PUF domain R8-RHP, sequence (Q14671 828-1176 N1122R/Y1123H/Q1126P): as the sequence (Q14671 828-1176 S1079K/N1080Y/E1083K) above, with K252S, Y253N, K256E, N295R, Y296H, Q299P counted along it
PUM1 PUF domain R4-CNC, sequence (Q14671 828-1176 N971C/H972N/Q975C): as the sequence (Q14671 828-1176 S1079K/N1080Y/E1083K) above, with N144C, H145N, Q148C, K252S, Y253N, K256E counted along it
PUM1 PUF domain R3-CYF, sequence (Q14671 828-1176 R936Y/Q939F): as the sequence (Q14671 828-1176 S1079K/N1080Y/E1083K) above, with R109Y, Q112F, K252S, Y253N, K256E counted along it
PUM1 PUF domain R1-SGR, sequence (Q14671 828-1176 R864G/Q867R): as the sequence (Q14671 828-1176 S1079K/N1080Y/E1083K) above, with R37G, Q40R, K252S, Y253N, K256E counted along it
PUM1 PUF domain R4-CPC, sequence (Q14671 828-1176 N971C/H972P/Q975C): as the sequence (Q14671 828-1176 S1079K/N1080Y/E1083K) above, with N144C, H145P, Q148C, K252S, Y253N, K256E counted along it
PUM1 PUF domain R7-KRQ, sequence (Q14671 828-1176 S1079K/N1080R/E1083Q): as the sequence (Q14671 828-1176 S1079K/N1080Y/E1083K) above, with Y253R, K256Q counted along it
PUM1 PUF domain R3-FSG, sequence (Q14671 828-1176 C935F/R936S/Q939G): as the sequence (Q14671 828-1176 S1079K/N1080Y/E1083K) above, with C108F, R109S, Q112G, K252S, Y253N, K256E counted along it
PUM1 PUF domain R5-QVR, sequence (Q14671 828-1176 C1007Q/R1008V/Q1011R): as the sequence (Q14671 828-1176 S1079K/N1080Y/E1083K) above, with C180Q, R181V, Q184R, K252S, Y253N, K256E counted along it

## GGCUAGAACUAGUGGAUCCCCCGGCGCCCGGCGGCUCGAGCCCGGGUAAGUGUAAAUAGUCUGCAUGCCGCCGGGCGCCAUGCCUGCAGGUCGACUCUAGAAAACAUG
PUM1 PUF domain R4-PHM
  binding signal: 4.14 log2 enrichment (interaction score)
PUM1 PUF domain R6-RYA
  binding signal: 3.02 log2 enrichment (interaction score)
PUM1 PUF domain R5-LFQ
  binding signal: 2.45 log2 enrichment (interaction score)
PUM1 PUF domain R7-KYK
  binding signal: 2.18 log2 enrichment (interaction score)
PUM1 PUF domain R6-SYM
  binding signal: 2.79 log2 enrichment (interaction score)
PUM1 PUF domain R4-SRC
  binding signal: 4.65 log2 enrichment (interaction score)
PUM1 PUF domain R8-RWR
  binding signal: 6.58 log2 enrichment (interaction score)
PUM1 PUF domain R5-GRP
  binding signal: 2.96 log2 enrichment (interaction score)
PUM1 PUF domain R3-CYF
  binding signal: 5.41 log2 enrichment (interaction score)
PUM1 PUF domain R8-RHP
  binding signal: 5.42 log2 enrichment (interaction score)

## GGCUAGAACUAGUGGAUCCCCCGGCGCCCGGCGGCUCGAGCCCGGGUAAGUCUAAAUAGUCUGCAUGCCGCCGGGCGCCAUGCCUGCAGGUCGACUCUAGAAAACAUG
PUM1 PUF domain R7-KYK
  binding signal: 5.83 log2 enrichment (interaction score)
PUM1 PUF domain R7-KRQ
  binding signal: 2.89 log2 enrichment (interaction score)
PUM1 PUF domain R7-HHP
  binding signal: 2.54 log2 enrichment (interaction score)

## GGCUAGAACUAGUGGAUCCCCCGGCGCCCGGCGGCUCGAGCCCGGGUAAGUGUACAUAGUCUGCAUGCCGCCGGGCGCCAUGCCUGCAGGUCGACUCUAGAAAACAUG
PUM1 PUF domain R4-CPC
  binding signal: 2.9 log2 enrichment (interaction score)

## GGCUAGAACUAGUGGAUCCCCCGGCGCCCGGCGGCUCGAGCCCGGGUAAGUGUAAGUAGUCUGCAUGCCGCCGGGCGCCAUGCCUGCAGGUCGACUCUAGAAAACAUG
PUM1 PUF domain R3-FSG
  binding signal: 3.59 log2 enrichment (interaction score)

## GGCUAGAACUAGUGGAUCCCCCGGCGCCCGGCGGCUCGAGCCCGGGUAAGUGUUAAUAGUCUGCAUGCCGCCGGGCGCCAUGCCUGCAGGUCGACUCUAGAAAACAUG
PUM1 PUF domain R5-GRP
  binding signal: 0.43 log2 enrichment (interaction score)

## GGCUAGAACUAGUGGAUCCCCCGGCGCCCGGCGGCUCGAGCCCGGGUAAGCGUAAAUAGUCUGCAUGCCGCCGGGCGCCAUGCCUGCAGGUCGACUCUAGAAAACAUG
PUM1 PUF domain R8-RWR
  binding signal: 7 log2 enrichment (interaction score)
PUM1 PUF domain R8-RHP
  binding signal: 5.5 log2 enrichment (interaction score)

## GGCUAGAACUAGUGGAUCCCCCGGCGCCCGGCGGCUCGAGCCCGGGUAAGUGUAUAUAGUCUGCAUGCCGCCGGGCGCCAUGCCUGCAGGUCGACUCUAGAAAACAUG
PUM1 PUF domain R4-PHM
  binding signal: 5.12 log2 enrichment (interaction score)
PUM1 PUF domain R4-CNC
  binding signal: 3.13 log2 enrichment (interaction score)

## GGCUAGAACUAGUGGAUCCCCCGGCGCCCGGCGGCUCGAGCCCGGGUAAGUGUGAAUAGUCUGCAUGCCGCCGGGCGCCAUGCCUGCAGGUCGACUCUAGAAAACAUG
PUM1 PUF domain R5-SAT
  binding signal: 2.75 log2 enrichment (interaction score)
PUM1 PUF domain R5-GRP
  binding signal: 1.44 log2 enrichment (interaction score)

## GGCUAGAACUAGUGGAUCCCCCGGCGCCCGGCGGCUCGAGCCCGGGUAAGUGUAAAUCGUCUGCAUGCCGCCGGGCGCCAUGCCUGCAGGUCGACUCUAGAAAACAUG
PUM1 PUF domain R1-RYL
  binding signal: 2.26 log2 enrichment (interaction score)
PUM1 PUF domain R1-SGR
  binding signal: 3.72 log2 enrichment (interaction score)

## GGCUAGAACUAGUGGAUCCCCCGGCGCCCGGCGGCUCGAGCCCGGGUAAGUAUAAAUAGUCUGCAUGCCGCCGGGCGCCAUGCCUGCAGGUCGACUCUAGAAAACAUG
PUM1 PUF domain R7-KYK
  binding signal: 4.11 log2 enrichment (interaction score)
PUM1 PUF domain R7-HHP
  binding signal: 2.33 log2 enrichment (interaction score)

## GGCUAGAACUAGUGGAUCCCCCGGCGCCCGGCGGCUCGAGCCCGGGUAAGUGUCAAUAGUCUGCAUGCCGCCGGGCGCCAUGCCUGCAGGUCGACUCUAGAAAACAUG
PUM1 PUF domain R5-SFS
  binding signal: 3.78 log2 enrichment (interaction score)
PUM1 PUF domain R5-QVR
  binding signal: 3.01 log2 enrichment (interaction score)

## GGCUAGAACUAGUGGAUCCCCCGGCGCCCGGCGGCUCGAGCCCGGGUAAGUGUAAAUUGUCUGCAUGCCGCCGGGCGCCAUGCCUGCAGGUCGACUCUAGAAAACAUG
PUM1 PUF domain R1-RYL
  binding signal: 2.71 log2 enrichment (interaction score)
